The values that follow come from PubChem BioAssay (NCI).

About 83,000 compounds went through this panel and 20% of them were active in at least one assay; those are over-represented in the sample as a whole.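 Percent growth is the endpoint: 0 to 100 indicates growth inhibition (40 means 60% inhibition), 0 means no net growth, and negative values indicate cell death.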 Unmarked numbers belong to inactive results. The source made the active and inactive calls. Rule for the calls: active = growth percent below 10; inactive = the rest.

Experiment in all cases: NCI-60 one-dose screen, 48 h (100 = growth as untreated, 0 = no growth, -100 = all killed)
Holding throughout (details): 10 µM unless noted

In experiment [1] the test system is RPMI-8226 leukemia.
In experiment [2] the test system is OVCAR-8 ovarian.
For experiment [3], the system named is OVCAR-5 ovarian.
In experiment [4] the test system is OVCAR-4 ovarian.
In experiment [5] the test system is SK-OV-3 ovarian.
The test system of experiment [6] is IGROV1 ovarian.
Experiment [7] concerns OVCAR-3 ovarian.
For experiment [8], the system named is HS 578T breast.
In experiment [9] the test system is NCI/ADR-RES ovarian.
For experiment [10], the system named is T-47D breast.

With `O=C1Nc2ccc(Br)cc2/C1=N\N=C/c1cn(Cc2ccccc2)c2ccccc12`, the growth in experiment [1] was 95.9%; in experiment [2], 96.1%; in [3], 28.3%; in experiment [4] it was 84.3%; in [5] it was 76.2%; in experiment [6], 80.7%. The growth is 109% in experiment [7], 80.9% in experiment [8], 99.5% in experiment [9] and 89.6% in [10].
`N#Cc1nc(-c2ccccc2)oc1S(=O)(=O)NCC(c1ccc(Cl)cc1)N1CCCCC1` (stereo not given): the growth was 3.47% (active) in [1]; 71.3% in experiment [2]; 102% in [3]; 99.3% in [4]; 113% in experiment [5]; 44.2% in experiment [6]. The growth is 61.9% in [7], 102% in [8], 91.1% in experiment [9] and 65.1% in experiment [10].
As for `O=C(CCCC(=O)Nc1ccc(-n2nnc3cc(Cl)c(Cl)cc32)cc1)Nc1ccc(-n2nnc3cc(Cl)c(Cl)cc32)cc1`, the growth was 81.1% in [1]; 25.5% in experiment [2]; 87.6% in experiment [3]; -5.56% (active) in experiment [4]; 31% in [5]; 59.8% in [6]. The growth in experiment [7] is 56.1%; in experiment [8], 49.8%; in [9] it was 84.5%; in experiment [10], 36.7%.
`C#C[C@@]1(O)[C@@H](CO)O[C@@H](n2cc(I)c3c(N)ncnc32)[C@@H]1O`: the growth in [1] was 5.83% (active); in experiment [2] it was -19.4% (active); in experiment [3], 20.6%; in experiment [4] it was 20.4%; in experiment [5], -28.3% (active); in experiment [6], -34.9% (active). Also, the growth in [7] was -17.8% (active); in [8], -15.5% (active); in experiment [9], -4.5% (active); in experiment [10], -21.1% (active).
In the case of `COc1cc2cc(c1Cl)N(C)C(=O)C[C@H](OC(=O)[C@H](C)N(C)C(=O)CCS)C[C@]1(C)O[C@H]1[C@H](C)[C@@H]1C[C@@](O)(NC(=O)O1)[C@H](OC)/C=C/C=C(\C)C2`, the growth in [1] was 24.4%; in experiment [2], 13.7%; in [3], 44%; in experiment [4], 28.8%; in [5], 18.7%; in experiment [6], 18.5%. Further, the growth was -4.97% (active) in experiment [7], 20.9% in experiment [8], 10.5% in experiment [9] and 61.2% in experiment [10].
As for `N#Cc1c(-c2ccc(Cl)cc2)cc(-c2cc3ccccc3o2)nc1SCC(=O)c1ccc(Cl)cc1`, the growth is 83.6% in experiment [1]; 104% in experiment [2]; 88.4% in experiment [3]; 104% in experiment [4]; 103% in [5]; 71.5% in experiment [6]. Besides, the growth in experiment [7] was 104%; in experiment [8], 96.3%; in [9], 97.9%; in experiment [10], 108%.
On to `Cc1cnc(SCc2ccc(Cl)cc2Cl)nc1Nc1ccc(Cl)c(Cl)c1`, for which the growth is 86.7% in experiment [1]; 91.9% in [2]; 103% in experiment [3]; 93.9% in experiment [4]; 97.9% in experiment [5]; 82.8% in experiment [6]. Besides, the growth in experiment [7] is 99.6%; in [8], 90.8%; in [9] it was 95.9%; in experiment [10], 68%.
As for `OCCNc1nc(NCCO)nc(Nc2ccc(C3=NN(c4cc(Cl)cc(Cl)c4)C(c4ccc(Cl)cc4)C3)cc2)n1` (stereo not given), the growth in experiment [1] was -8.1% (active); in experiment [2], 20.8%; in experiment [3] it was 86%; in experiment [4] it was -17.6% (active); in [5], 83.1%; in experiment [6] it was -11.6% (active). For the same molecule, the growth in experiment [7] is -60.4% (active); in [8], 11.6%; in [9] it was 20.6%; in [10], 87.1%.
With `COc1ccc(NC(=O)Nc2ccc(Nc3nc(C)cc(Nc4ccc(C)cc4)n3)cc2)cc1`, the growth in experiment [1] was -45.9% (active); in experiment [2] it was -56.6% (active); in experiment [3], -85.7% (active); in experiment [4], -87.1% (active); in experiment [5], 69%; in experiment [6], -70.5% (active). Besides, the growth was -95.5% (active) in [7], -21.6% (active) in [8], -56.3% (active) in experiment [9] and -60.1% (active) in [10].
On to `COc1ccc(C(C)c2cc(OC)c(OC)c(OC)c2)cc1` (stereo not given), for which the growth is 15.3% in [1]; 10.9% in experiment [2]; 50.3% in [3]; 34.3% in [4]; 33.2% in experiment [5]; 28.5% in experiment [6]. Further, the growth in experiment [7] is -14.1% (active); in experiment [8], 37.5%; in experiment [9] it was 13.8%; in [10], 63.1%.
For `N#Cc1c(NC(=O)c2cccs2)[n+]([O-])c2cc(C(F)(F)F)ccc2[n+]1[O-]`, the growth is 95.5% in experiment [1]; 95.4% in experiment [2]; 111% in experiment [3]; 94.1% in experiment [4]; 97.2% in [5]; -54.2% (active) in [6]. Moreover, the growth was 81.9% in [7], 84.5% in [8], 107% in experiment [9] and 90.2% in experiment [10].
As to `COc1cc(/C=N/Nc2nc(-c3ccc(F)cc3)c(C#N)c(N3CCOCC3)n2)ccc1O`, the growth is 87.1% in experiment [1]; 89.8% in experiment [2]; 107% in [3]; 89.8% in [4]; 102% in experiment [5]; 96.7% in [6]. The growth in experiment [7] is 103%; in experiment [8], 102%; in [9], 102%; in experiment [10] it was 93.6%.
